Test results as given in PubChem BioAssay AID720519 (National Center for Advancing Translational Sciences (NCATS), 2013).
Results filed as inconclusive are left out. A number with no mark means an inactive call. Activity calls are given as the source filed them. The call rests on the fitted dose curve; in most records, active means well fitted activation curve with a large enough effect; inconclusive means small, poorly fitted or top-dose-only effect; inactive means flat fitted curve, though single readings scatter.

Test: qHTS for Inhibitors of Cell Surface uPA Generation: Confirmatory Assay for Cherry-picked Compounds; on inhibition: 0% is about no effect
Conditions: cell surface uPA activity generation, qHTS confirmation; series mostly up to 115 µM; inhibition: at the top concentration
In short: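 RAW 264.7 cells at 4000/well, incubated overnight, then treated with compounds. After 24 h at 37 C, viability was read by ATPlite luminescence. An increase in signal indicates blocked uPA-dependent LF entry.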
Potency means the concentration at half of the fitted maximal effect.

Compound | inhibition [%] | Potency
CC(C)CNC(=O)COC(=O)CCC(=O)c1cccs1 | -0.888 | –
O=C(CN1C(=O)CSCC1=O)NCc1ccc(F)cc1 | -0.0415 | –
COc1cccc(NC(=O)CSc2nc3ncc(Br)cc3[nH]2)c1 | -0.495 | –
O=C(O)c1ccc(-c2ccc(/C=C3\NC(=O)N(Cc4ccc(Cl)cc4)C3=O)o2)cc1 | -0.247 | –
Cc1ccc2[nH]c(CN3CCN(C)C(CCO)C3)c(C)c2c1 (centres undefined) | 7.04 | –
CCc1ccc(S(=O)(=O)NCCc2cn3cccc(C)c3n2)s1 | -2.57 | –
COC(=O)CSc1nc(N2CCOCC2)c2c(c1C#N)CCCC2 | -3.22 | –
COc1cccc(CNC(=O)C2CCCN(S(=O)(=O)c3ccc4c(c3)C(C)(C)C(=O)N4C)C2)c1 (centres undefined) | -0.161 | –
CSc1nc(N)nc2c1ncn2CC(=O)NCC1CCCO1 (centres undefined) | 0.303 | –
O=C(O)CCCC(=O)NCCCCc1ccccc1 | -1.53 | –
CCOc1ncccc1C(=O)NCc1ccccc1Cl | 0.688 | –
Cc1cc(C)cc(S(=O)(=O)c2cn(C)c3cc(N4CCN(C)CC4)c(F)cc3c2=O)c1 | -2.26 | –
NC(=O)c1cc2c3ccccc3ccn2c1-c1ccccc1 | -2.64 | –
Cc1cc(C)n2nc(CNS(=O)(=O)c3ccc(F)c(C)c3)nc2n1 | -1.56 | –
Cc1ccc(Nc2cc(C)c3ccc(O)cc3n2)cc1C | – | 6.56 µM (active)
CCOc1cc(C)c(S(=O)(=O)N2CCCCC2)cc1C | -2.77 | –
CC1=C(C(=O)OCc2ccccc2)C(c2cccc([N+](=O)[O-])c2)NC(=O)N1 (centres undefined) | -1.91 | –
Cc1ccccc1S(=O)Cc1ccc(C(=O)N2CCN(C(=O)c3ccco3)CC2)o1 (centres undefined) | -1.05 | –
O=C(NCCOc1ccc(F)cc1)C1CCN(S(=O)(=O)c2ccccc2)CC1 | -1.56 | –
COc1cc2c(cc1OC)CN(C(=O)c1ccc(-c3ccccc3)cc1)CC2 | -3.75 | –

Compound | inhibition [%] | Potency
CC(=O)c1ccc(NC(=O)Nc2ccc(Br)cc2C)cc1 | 1.84 | –
CCOC(=O)C1CCCN(CC(=O)Nc2ccc(C(=O)Nc3ccccc3OC)cc2)C1 (centres undefined) | 1.94 | –
O=C(Nc1cccc(NC(=O)c2ccc(F)cc2)c1)c1ccc(F)cc1 | 0.535 | –
O=C(NCCCN1CCCC1=O)c1cccc(Oc2ccccc2)c1 | -1.6 | –
CCOC(=O)Oc1c(OC)cc(C(=O)O[C@@H]2C[C@@H]3CN4CCc5c([nH]c6cc(OC)ccc56)[C@H]4C[C@@H]3[C@H](C(=O)OC)[C@H]2OC)cc1OC | -2 | –
Cc1cc(-c2ccccc2)nc(N/N=C/c2ccc(N(C)C)cc2)n1 | -2.59 | –
O=C(NCc1ccc2c(c1)OCO2)c1ccccn1 | -0.59 | –
CC[C@]1(C(=O)OC)[C@H]2C(=O)N(C)C(=O)[C@H]2[C@H]2CN(C)C(=NC3CCCCC3)N21 | 0.58 | –
O=C(C1CCN(c2nnc(N3CCCC3=O)s2)CC1)N1CCN(c2cccc(C(F)(F)F)c2)CC1 | -2.97 | –
CCOc1ccccc1N(CC(=O)Nc1ccc(OC)cc1)S(=O)(=O)c1ccccc1 | 0.111 | –
CC(/C=C/C1(O)C(C)CC(O)CC1(C)C)OC1OC(CO)C(O)C(O)C1O (centres undefined) | 1.24 | –
COc1cccc(C(=O)Cn2c(NCCCO)nc3ccccc32)c1 | -1.59 | –
CC(C)C1Oc2ccccc2N(CC(=O)NC2CCCCC2)C1=O (centres undefined) | – | 32.9 µM (active)
CCCCN(CC(=O)Nc1cccc(S(=O)(=O)N2CCCC2)c1)Cc1nc2ccccc2c(=O)[nH]1 | -3.5 | –
COc1ccccc1CNC(=O)CCn1c(=O)oc2ccccc21 | -1.34 | –
Cc1cccc(C(=O)NC2CCN(CC(=O)N3CCOCC3)CC2)c1 | -1.99 | –
CCN(CC)S(=O)(=O)c1cc(NC(=O)COC(=O)C2CCC2)ccc1C | -0.16 | –
CC(=O)c1ccc(N2CCN(C(=S)NCc3ccco3)CC2)cc1 | -2.55 | –
COc1ccc(C(C)=O)cc1CSC(=N)N | -2.18 | –
